Compound activity: PubChem BioAssay, several laboratories
Mcl1 Bid PPI: Mcl-1/Bid interaction inhibition | Q07820 | TR-FRET Mcl-1/Bid-Dy647 peptide binding, 1536-well | inhibition, % at 21.7 µM | 220,000 tested, 0.97% active;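 active = compounds that cut the binding signal by more than half at the single screening dose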;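 also: His-tagged Mcl-1 with europium anti-His antibody binding Bid BH3 peptide; 0% = Mcl-1 plus peptide wells and 100% = peptide-only wells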
Target sequence (Q07820 whole entry, looked up): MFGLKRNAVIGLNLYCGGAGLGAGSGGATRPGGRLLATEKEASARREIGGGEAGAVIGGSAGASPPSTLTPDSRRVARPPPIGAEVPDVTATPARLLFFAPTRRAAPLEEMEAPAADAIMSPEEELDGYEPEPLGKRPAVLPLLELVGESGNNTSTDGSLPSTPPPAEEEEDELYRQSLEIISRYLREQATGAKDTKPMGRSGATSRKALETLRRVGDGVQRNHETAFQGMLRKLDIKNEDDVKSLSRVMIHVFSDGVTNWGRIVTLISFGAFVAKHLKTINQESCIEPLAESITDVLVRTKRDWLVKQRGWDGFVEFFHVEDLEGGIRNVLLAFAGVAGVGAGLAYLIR
eIF4E-4G inh: blocks eIF4E binding to eIF4G; P63073+Q04637; TR-FRET eIF4E-eIF4GI(517-606) binding, 2 h; inhibition, % at 21.7 µM; 220,000 tested, 0.37% active; AID 782;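 active = inhibition above about 30%, limit read from the data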;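 also: 0% = full FRET control wells and 100% = background wells lacking eIF4GI fragment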
Bim-Mcl-1: inhibitors of Bim-Mcl-1 interaction, human | Q07820 | inhibition, % at 10 µM | 190,000 tested, 0.1% active | Bead-based flow cytometry, Bim peptide-Mcl-1 binding; in the data active = inhibition above about 40%;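 also: 0% = no compound tracer wells and 100% = peptide blocker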
Mcl1-Noxa inh: Mcl-1/Noxa interaction inhibition; TR-FRET Mcl-1/Noxa peptide binding, 2 h; inhibition, % at 21.7 µM; 220,000 tested, 1.5% active;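 active = compounds that cut the protein-peptide binding signal by more than 50% relative to plate controls in a single-dose test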;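 also: His-tagged Mcl-1 with rhodamine Noxa BH3 peptide and terbium anti-His antibody; 0% = Mcl-1 plus Noxa peptide wells and 100% = peptide-only wells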
14-3-3 Bad PPI: disrupts binding of bovine 14-3-3 zeta to phospho-Bad peptide; TR-FRET 14-3-3zeta/Dy647-pBad peptide displacement, 1 h; inhibition, % at 21.7 µM; 220,000 tested, 0.71% active;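 active = inhibition above about 70%, limit read from the data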;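 also: 0% = full 14-3-3 plus peptide FRET controls and 100% = background without 14-3-3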
Target sequence (P63103 whole entry, looked up): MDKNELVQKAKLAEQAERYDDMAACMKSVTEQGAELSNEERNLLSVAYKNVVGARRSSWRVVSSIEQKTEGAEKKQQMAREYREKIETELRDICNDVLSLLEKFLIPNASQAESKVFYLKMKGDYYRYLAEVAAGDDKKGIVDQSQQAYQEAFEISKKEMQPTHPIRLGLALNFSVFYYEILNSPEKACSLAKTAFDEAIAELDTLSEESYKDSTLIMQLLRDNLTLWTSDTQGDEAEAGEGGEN
MCL1 BIM primary: inhibitors of human MCL1 binding to BIM-BH3 peptide. GST-MCL1 / FITC-Bim-BH3 fluorescence polarization. inhibition, % at 10.9 µM. 320,000 tested, 0.68% active;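 active = inhibition above the mean inhibition of all tested compounds plus 3 SD, set per campaign, cut at about 40% in these data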;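 also: 0% = DMSO wells and 100% = unlabeled Bim-BH3 peptide control; higher means more loss of mP so more displacement of Bim peptide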
Numbers without * were called inactive; · = not tested or not shown; [ ] = another dose, or the depositor's remark. The list is not random: actives were taken first. Their share in the collection is about 2.6%.

SMILES	Mcl1 Bid PPI	eIF4E-4G inh	Bim-Mcl-1	Mcl1-Noxa inh	14-3-3 Bad PPI	MCL1 BIM primary
CN1C(=O)C(=C2CCCCCC2)SC1=S	-41.5	-14.4	-1.0	3.8	-14.2	9.1
Cc1cccc(NC(=O)C2CCCN2/C=C/C(=O)C(F)(F)F)c1C (configuration not stated)	-44.1	-2.5	-3.0	13.6	-5.5	-2.4
C#CCn1c(=NC(=O)c2ccc(Br)s2)sc2cc(NC(C)=O)ccc21	58.4*	6.2	-13.0	-31.1	70.8*[fluorescence artefact?]	-1.6
CCN1CCc2nc3sc(C(=O)N4CCc5ccccc5C4)c(N)c3cc2C1	·	·	·	·	·	32.1
Cc1ccc(Cl)c(OCCCCN(C)Cc2ccccc2)c1	52.5*	3.5	-4.0	16.0	76.9*	-3.2
O=C(CSc1nc2ncc(Cl)cc2[nH]1)Nc1cccc(F)c1	·	·	·	·	·	-9.7
CCNC(=O)CN1C(=O)NC2(CCOc3ccccc32)C1=O (configuration not stated)	·	·	·	·	·	-2.8
O=c1/c(=C/c2ccc([N+](=O)[O-])cc2)sc2n1CCCN=2	9.7	-0.1	0.0	28.2	79.5*	16.3
COc1ccc(/C=N/NC(=O)CCOc2ccccc2C)cc1OC	-19.7	6.5	-5.0	5.3	-11.5	4.9
COc1ccc(NC2c3ncccc3C(=O)N2Cc2cccs2)cc1 (configuration not stated)	-24.1	-0.6	2.0	30.6	3.1	9.9
COc1cccc(-c2cc(CC3(O)CCN(CCCc4ccccc4)CC3)on2)c1	·	·	·	·	·	0.9
CC(C)NC(=O)c1sc2nc(-c3cccs3)cc(-c3cccs3)c2c1N	17.1	5.6	2.0	52.2*	-6.0	-7.0
CCOC(=O)Cn1c(=NC(=O)c2sc3ccccc3c2Cl)sc2cc(S(N)(=O)=O)ccc21	11.8	12.6	-1.0	-14.5	79.2*[fluorescence artefact?]	-29.8
S=C(Nc1cccc(Cl)c1Cl)N1CCC2(CC1)OCCO2	-24.3	91.0*	-2.0	10.4	8.8	4.4
CCCC1(C(=O)OCC)NC(c2cc(OC)c(OC)c(OC)c2)C2C(=O)N(CC)C(=O)C21 (configuration not stated)	-19.4	-1.9	81.0*	7.8	-7.5	2.8
CCSc1nc2ccccc2c(=O)n1CCc1ccc(OC)c(OC)c1	-42.4	2.0	·	19.4	-2.4	-3.9
CCN(CC)c1ccc(NC(=O)CN2CCN(CC(=O)Nc3ccccc3F)CC2)cc1	-51.3	13.8	0.0	55.0*	-2.2	4.3
CCSc1sccc1C1C(C#N)=C(N)N(c2cccnc2)C2=C1C(=O)CCC2 (configuration not stated)	-3.0	-4.5	-1.0	19.4	90.2*	31.3
COc1ccc(CNCC(=O)Nc2sccc2C#N)cc1	28.2	-2.3	-4.0	52.6*	1.4	-0.8
O=C(O)c1ccc(N/N=C/C2=C(N3CCOCC3)C(=C\c3ccccc3)/CC2)cc1	-80.5	2.9	·	75.3*	-1.7	-22.6
Cc1c(NCc2cc(Cl)cc(Cl)c2O)c(=O)n(-c2ccccc2)n1C	-11.5	-1.1	-1.0	7.4	1.4	3.0
Fc1cccc(/C=N/NC(=S)Nc2ccccc2Cl)c1	-21.9	-1.2	-7.0	12.3	-6.3	-2.2
O=C(NCCN1CCOCC1)c1cccc(NS(=O)(=O)c2ccc(Br)cc2)c1	·	·	·	·	·	-0.4
Cc1ccc(NC(=O)CCC(=O)NNC(=O)Nc2cccc(Cl)c2)c(C)c1	·	·	·	·	·	8.8
Cc1cc(C)cc(OCC(=O)Nc2ccccc2C(=O)N2CCOCC2)c1	·	·	·	·	·	0.8
SMILES	Mcl1 Bid PPI	eIF4E-4G inh	Bim-Mcl-1	Mcl1-Noxa inh	14-3-3 Bad PPI	MCL1 BIM primary
CC1CCCCC1NC(=O)CN(C)S(=O)(=O)c1ccc2c(c1)CCC(=O)N2 (configuration not stated)	·	·	·	·	·	-0.5
CSc1ccc(NC(=O)NCCCN2CCN(c3ccccc3F)CC2)cc1	-48.0	-9.2	0.0	58.3*	-4.2	-5.7
Cc1ccc(OCCn2c(=O)n(C)c3ccccc32)cc1	-17.6	2.4	-3.0	9.7	-5.5	-0.1
CN(C)c1ccc(NC(=O)CSc2nc(N)c(C(=O)Nc3ccc(N(C)C)cc3)s2)cc1	-40.7	10.3	1.0	72.9*	0.4	9.2
CCCCC1=CC2=C(c3ccco3)C(=O)C(C)(OC(=O)c3ccc(OC)cc3)C(=O)C2=CN1c1ccc(OC)cc1 (configuration not stated)	-106.8	-6.3	·	20.3	-0.4	31.9
O=C(O)/C=C\C(=O)N1CCc2ccccc21	93.5*	3.9	-3.0	18.0	-12.1	-2.7
O=C(CCn1[nH]c(=O)c2ccccc2c1=O)NCCO	15.0	35.3*	0.0	3.9	35.8	3.0
Cc1cccc(NC(=O)C2(c3cccs3)CCOCC2)n1	1.2	-5.3	-4.0	8.1	3.9	13.3
C#CCOCCOCCOCCNc1nc(N2CCN(C(=O)Cn3cc(CCCN=C(N)N)nn3)CC2)nc(N2CCN(C(=O)[C@H]([C@@H](C)O)n3cc(CCCCN)nn3)CC2)n1	·	·	·	·	·	-2.2
Cc1c(O)nc(SCC(=O)Nc2ccc3c4c(cccc24)CC3)n(-c2ccc(F)cc2)c1=O	-72.2	0.7	0.0	32.7	-31.0	16.4
COc1ccc2nc(C)cc(SCC(=O)N/N=C/c3ccc(O)c(O)c3)c2c1	-32.4	-0.7	16.0	54.2*	-11.9	26.6
CSc1nc2ccc3nc(NC(=O)c4cccs4)sc3c2s1	65.9*	-110.4	-15.0	30.3	72.5*[fluorescence artefact?]	7.8
CCOC(=O)C1=C(CSc2nc(C)cc(C)c2C#N)OC(N)=C(C#N)C1c1ccccc1 (configuration not stated)	-13.7	8.2	-4.0	11.5	-5.1	-1.2
CCCN(CC(=O)Nc1ccc(C(N)=O)cc1)CC(=O)Nc1ccc(F)c(F)c1F	·	·	·	·	·	-13.7
COCCN(CC(=O)Nc1cccc(C)c1C)C(=O)c1cc(-c2ccncc2)nc2ccccc12	·	·	·	·	·	2.7
O=c1[nH]c2cc3c(cc2cc1CN(Cc1ccccc1)Cc1nnnn1Cc1ccco1)OCCO3	0.7	-1.6	-1.0	27.2	-4.8	·
CCC(C)(C)n1nnnc1C(c1ccc(O)c(OC)c1)N1CCN(c2nc3ccccc3s2)CC1 (configuration not stated)	12.7	-3.9	-2.0	67.5*	-2.6	8.1
CCc1ccc(NC(=O)c2ccnc(C(C)(C)C)c2)cc1	101.3*	5.3	1.0	-2.1	-14.3	7.4
COc1cc(/C=C(/C#N)c2nc3ccccc3[nH]2)ccc1OCC(=O)Nc1ccccc1C(C)C	59.4*	6.2	16.0	33.8	19.9	-1.1
O=C(NC1CCN(Cc2ccc(Cl)cc2Cl)CC1)c1ccccc1	·	·	·	·	·	1.4
O=[N+]([O-])c1ccc(/C=N/NC(=S)Nc2ccc(Cl)cc2Cl)s1	79.6*	-6.2	·	87.5*	21.8	-3.4
CCCOc1ccc(-c2nn(-c3ccccc3)cc2/C=C2\SC(N)=NC2=O)cc1C	-31.8	4.0	-1.0	15.7	3.4	-0.5
CCC(=O)N(CC)C1=C(O)c2ccccc2C(=O)C1=O	-10.7	3.4	2.0	84.7*	22.7	9.0
Cc1cc(C)cc(NC2=NCC(=O)N2Cc2ccccc2)c1	-25.0	-1.0	0.0	-10.6	72.3*	2.7
